# Reference: PubChem BioAssay AID493084 (National Center for Advancing Translational Sciences (NCATS), 2011)
# Values joined by “and” are separate entries in the source; they are usually repeats but may differ in a detail not shown here. Equal entries are not always repeated. Hit rate of the full screen: of about 360,000 compounds, about 650 (0.18%) were called active. The sample as a whole holds a higher share of actives than the screen did. Values without a mark were called inactive. Rule as the data show it: active = activation above about 30%; inactive = the rest.
# Target: Thyrotropin-releasing hormone receptor (Homo sapiens) (UniProt P34981)
# Assay: qHTS for Small Molecule Agonists and Allosteric Enhancers of Human TRH Receptor: Primary Screen for Agonists. Also: 0% is about no effect.
# Details: TRHR cells, calcium flux fluo-8, FDSS agonist mode; at 2 µM; stronger effect = higher value
# Excerpt: NIH Chemical Genomics Center [NCGC] NIH Molecular Libraries Probe Centers Network [MLPCN] MLPCN Grant: MH089816-01 Assay Submitter (PI): Marvin Gershengorn This project aims to identify small drug-like molecules that activate (agonists) the thyrotropin releasing hormone (TRH) receptor (TRHR) or enhance its TRH-stimulated activity (allosteric enhancers). TRHR, a drug-accessible cell surface receptor expressed in specific brain regions, and its ligand TRH have been implicated in several central nervous system disorders, including depression and anxiety. Small molecule TRHR agonists or allosteric enhancers that are metabolically stable and able to cross the blood-brain barrier might serve as probes to elucidate the roles of brain TRH receptors in animal models, and might be valuable as lead compounds for the development of drugs to treat patients with central nervous system disorders. Upon TRHR-Gq activation in TRHR cells, intracellular calcium is released from stores in the endoplasmic reticulum. […] This primary screen measures compound-induced activation of calcium release.
# For the HTS assay freshly prepared cells are plated at a density of 2000/well in 3 ul of complete DMEM medium containing 10% serum in 1536-well plates and cultured over night at 37 C in a humidified incubator with 5% CO2. The next day, 2 ul of a no wash calcium dye (ABD Bioquest) was added to the cells and plates were incubated at room temperature for 1 hour. For the assay, assay plates were loaded into the FDSS kinetic plate reader. A 10 cycle (1 second/cycle) baseline measurement is taken and then the FDSS online 1536 pintool delivers 23 nl of compound library (as well as TRH controls) to the plate. The plate is measured for kinetically at 1 cycle/sec for 180 seconds and is considered to be the agonist portion of the assay (eg, compounds which activate a positive calcium response during this portion are flagged as potential agonists). Following the 180 second read, 1 ul of either an EC20 (positive modulation assay) is delivered by an onboard pipette head. Measurements are taken kinetically for an additional 180 seconds. TRHR FDSS Screening Protocol 1. Reagent, 3 uL 2000 cells/well 1536 TC treated Black plate in media containing 10% FCS 2. Time, 18 hours, 33.5C 5% CO2 (cells grown at 37C) 3. Reagent, 2 uL ABD fluo-8 Ca dye 4. Time, 30 min-1.5hrs hours, Room temp (6 plates/batch) 5. Detector, EX 480/EM 530C, FDSS 10 cycles baseline (1sec/cycle) 6. Compound, 23 nL of stock solution from library 7. Detector, EX 480/EM 530C, FDSS […] (1sec/cycle) Agonist mode 8. Compound, 1 ul EC20 of TRH made up in HEPES HBSS, 10 nM final 9. Detector, EX 480/EM 530C, FDSS 100 cycles (1sec/cycle) Potentiator mode
# Thyrotropin-releasing hormone receptor (Homo sapiens), sequence (P34981 whole entry, looked up): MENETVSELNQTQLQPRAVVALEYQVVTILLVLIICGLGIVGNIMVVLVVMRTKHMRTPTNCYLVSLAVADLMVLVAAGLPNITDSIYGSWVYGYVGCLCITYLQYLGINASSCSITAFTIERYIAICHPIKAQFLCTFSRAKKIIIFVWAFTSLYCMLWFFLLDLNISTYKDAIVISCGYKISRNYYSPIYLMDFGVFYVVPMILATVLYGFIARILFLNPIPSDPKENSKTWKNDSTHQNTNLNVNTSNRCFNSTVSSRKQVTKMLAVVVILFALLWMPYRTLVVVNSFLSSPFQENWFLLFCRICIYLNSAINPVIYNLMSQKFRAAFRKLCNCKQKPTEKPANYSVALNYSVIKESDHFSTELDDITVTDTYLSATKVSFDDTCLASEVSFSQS
row,Structure (SMILES),activation
1,COC(=O)c1ccccc1NC(=O)c1ccc(C#N)cc1,0.34%
2,CCN(CC)c1ccc2oc(=O)c(C)nc2c1,100% (active)
3,N#CN1CCC(NC(=O)c2ccc(F)cc2)CC1,1.13%
4,CCOC(=O)c1ccc(-c2ccc(/C=C(\C#N)C(=O)Nc3ccc(C)cc3)o2)cc1,1.6%
5,COc1ccc(CNC(=O)Cc2coc3ccc(C(C)C)cc23)cc1,-0.0096%
6,COc1ccccc1NC(=O)CSc1oc(-c2ccco2)nc1S(=O)(=O)c1ccc(Br)cc1,-0.526%
7,O=C(NCc1ccc(Cl)cc1)c1ccc2c(c1)nnn2C1CCCC1,-0.129%
8,Cc1cc(C)cc(NC(=O)CSc2nc3nccnc3c(=O)n2CCc2c[nH]c3ccccc23)c1,0.728%
9,COc1ccc(NC(=O)c2ccc3oc(=O)c(S(=O)(=O)c4ccc(F)cc4)cc3c2)c(OC)c1,-0.513%
10,Cc1ccc2nc(/C(C#N)=C/c3ccc(-c4ccc(C(=O)OC(C)C)cc4)o3)[nH]c2c1,69.6% (active)
11,COc1cc(C(=O)NCCS(=O)(=O)N2CCN(c3ccccc3)CC2)cc(OC)c1OC,0.101%
12,Cc1ccc(Cn2ncc3c4sc(C)cc4n(C)c3c2=O)c(C)c1,0.195%
13,CNC(=O)c1ccc(-c2nc(CN3CCc4ccccc43)c(C)o2)cc1,-1.17%
14,O=C(NCc1nnc(C(=O)Nc2ccc(C(F)(F)F)cc2Cl)o1)c1ccccc1,-2.31%
15,CC1=C(c2ccc(F)cc2)S(=O)(=O)N=C1N1CCC(C(=O)NCCc2ccccc2C)CC1,0.06%
16,O=C(NCCCCc1ccccc1)C1CC(c2ccc([N+](=O)[O-])cc2)=NO1 (stereo unspecified),-1.16%
17,O=C(Cn1cnc2c(oc3ccccc32)c1=O)Nc1ccc(OC(F)(F)F)cc1,0.788%
18,CCN(c1ccc(Cl)cc1)S(=O)(=O)c1nnc(NC(=O)c2ccco2)s1,-0.115%
19,CN1C(=O)c2cccc3c(N)ccc(c23)C1=O,152% (active)
20,CCOC(=O)c1c(C)oc2ccc(N(C(=O)c3ccncc3)S(=O)(=O)c3ccc(CC)cc3)cc12,0.327%
21,CCOC(=O)c1cc(-c2ccc(OC)c(S(=O)(=O)Nc3ccc(OC)cc3OC)c2)on1,1.19%
22,O=C(NCCc1ccccc1)C(=O)NCC(c1ccco1)S(=O)(=O)c1ccccc1 (stereo unspecified),-0.0493%

row,Structure (SMILES),activation
1,CCc1cccc(NC(=O)CN(c2ccc(C)c(C)c2)S(=O)(=O)c2ccsc2C(=O)OC)c1,0.768%
2,CCC(CC)c1nn2cc(-c3ccccc3)nc2s1,6.57%
3,CCc1ccc(-n2nnc(-c3nc(-c4ccccc4)no3)c2C)cc1,0.119%
4,Cc1ccccc1NC(=O)CN1C(=O)C(C)(C)c2ccccc21,0.364%
5,COc1cccc(C(=O)Nc2ccc(-c3cc(C(F)(F)F)nn3-c3ccccc3)cc2)c1,1.81%
6,CCc1ccc(S(=O)(=O)n2ccnc2)cc1,0.631%
7,C=CCSc1nnc(N2C(=O)C(O)=C(C(=O)c3ccco3)C2c2ccc(F)cc2)s1 (stereo unspecified),48.4% (active)
8,CCOc1ccc(CNC(=O)Cn2cc3c(n2)-c2c(oc(C(=O)N4CCCC4)c2C)CC3)cc1,-0.1%
9,COc1cccc(-c2ccc3c(c2)S(=O)(=O)c2cccc(C(=O)O)c2C3=O)c1OC,0.018%
10,COc1ccccc1-n1c(-c2ccc(C)cc2)cn2c3c(=O)n(C)c(=O)n(C)c3nc12,0.636%
11,O=C(/C=C(O)/C=C/c1ccc(O)cc1)/C=C/c1ccc(O)cc1,150% (active)
12,Cc1ccccc1NC(=O)c1cc2c([nH]c1=O)CC(C)(C)CC2=O,1.28%
13,CCOC(=O)c1cc2cc(C)ccc2[nH]1,0.835%
14,Cc1nn(-c2ccc(N3CCCCC3)nn2)c(C)c1CCC(=O)NCc1ccc(F)cc1,-0.372%
15,CCOC(=O)c1ccc2[nH]c3c(c2c1)CCCC3NC=O (stereo unspecified),0.37%
16,COc1ccc(CNC(=O)CCc2c(C)nn(-c3ccc(N4CCCC4)nn3)c2C)cc1,0.0444%
17,COc1ccc(CNC(=O)Cn2nnc(-c3ccccc3F)n2)cc1,-0.359%
18,O=C(Cn1nc(Cc2cccnc2)c2ccccc2c1=O)N1CCN(c2ccccc2F)CC1,-1.92%
19,Cc1ccc2nc(-c3ccc(C)c(NC(=O)Cc4ccccc4)c3)oc2c1,-0.54%
20,CCc1ccccc1NC(=S)Nc1cc(OC)c(NC(=O)C(C)C)cc1OC,0.112%
21,COc1ccccc1C(=O)Nc1c(C(=O)N(C)Cc2ccccc2)sc2nc(C)c(Cl)c(C)c12,-1.19%
22,Nc1c(C(=O)c2cccs2)sc2nsc(SCCN3CCCCC3)c12,99.5% (active)

row,Structure (SMILES),activation
1,Cc1ccc2nc(N3C(=O)C(O)=C(C(=O)c4ccco4)C3c3cccc(O)c3)sc2c1 (stereo unspecified),0.69%
2,Cc1ccc(S(=O)(=O)N2CCCc3cc(NS(=O)(=O)c4cc(C)ccc4C)ccc32)cc1,-0.123%
3,CCN(CCCNC(=O)Cn1ncc2c([nH]c3ccccc32)c1=O)c1cccc(C)c1,-0.233%
4,CCOc1ccc(NC(=O)c2cnn(-c3ccccc3)c2-n2cccc2)cc1,-2.32%
5,CCC(=O)N1c2ccccc2CC1C(=O)N1CCN(c2cccc(OC)c2)CC1 (stereo unspecified),-0.304%
6,CCOc1cc(/C=C(\C#N)c2nc(-c3cccs3)c(NC(C)=O)s2)ccc1O,37.3% (active)
7,CCOC(=O)c1[nH]c2ccc(C)cc2c1N=C(C)N(C)C,32.1% (active)
8,O=C(CCSCc1cccc(F)c1)NCc1ccccc1,-0.592%
9,CCc1ccccc1NC(=O)CCOc1ccccc1,0.744% and -1.55%
10,Cc1ccc(C)n1-c1nnc(N2CCC(C(=O)NCc3ccc(F)cc3)CC2)s1,-0.123%
11,COc1cc(Cl)c(NC(=O)CC(C)S(=O)(=O)c2cc3c(cc2C)NC(=O)CO3)c(OC)c1 (stereo unspecified),-0.196%
12,CC1CCCN(c2csc3ccc(F)cc3c2=O)C1 (stereo unspecified),0.824%
13,COc1ccc(N2CCN(C3=NS(=O)(=O)C(c4cccc(Br)c4)=C3C)CC2)cc1,-0.301%
14,O=C(Cc1ccc(Cl)cc1)NCC(c1cccs1)S(=O)(=O)c1ccc(Cl)cc1 (stereo unspecified),-0.0259%
15,CCOC(=O)c1nnn(CC(=O)NC(=O)Nc2ccccc2F)c1C(=O)OCC,1.07%
16,Cc1nn(C)cc1N1C(=O)c2cccc3c(N)ccc(c23)C1=O,172% (active)
17,O=[S+]([O-])(c1ccc(OC(F)(F)F)cc1)N1CCN([S+](=O)([O-])c2ccc3c(c2)OCCO3)CC1,-0.283%
18,O=S(=O)(c1ccc(Br)cc1)c1nnn2c1nc(NC1CCCCCC1)c1sccc12,-0.704%
19,CCCN(CCC)C(=O)C1CCCN(c2ncnc3c2nc2n3CCCCC2)C1 (stereo unspecified),-0.956%
20,O=C1CC(c2nnc(Cc3ccc(Cl)cc3)o2)CN1c1ccccc1 (stereo unspecified),-0.928%
21,COc1ccc(-c2cc(C(=O)NCc3cc(OC)c(OC)c(OC)c3)[nH]n2)cc1,-0.734%
22,CCc1ccc(N(CC)C(=O)CCn2cnc3onc(-c4ccc(F)cc4)c3c2=O)cc1,0.0408%

row,Structure (SMILES),activation
1,Cc1cc(S(=O)(=O)c2cc3ccc(O)c(C)c3oc2=O)ccc1F,44.2% (active)
2,COc1cc(OC)c(OC)cc1/C=C/c1nc2cc3ccccc3cc2c(=O)n1-c1ccc(F)c(Cl)c1,0.234%
3,COc1ccc(-n2ccn(CC(=O)Nc3ccc(C)c(C)c3)c(=O)c2=O)cc1OC,0.851%
4,Cc1ccc(S(=O)(=O)NC(N)=NCCC[C@@H](NC(=O)CNC(=O)c2ccccc2)C(=O)Nc2cc(C(F)(F)F)ccc2Cl)cc1,-1.22%
5,Cc1cccc(C)c1-n1ncc(C(=O)NCCCN2CCCCC2)c1C1CCN(C(=O)OC(C)(C)C)CC1,0.838%
6,CC(=O)Nc1c(C)nn(-c2ccccc2)c1N1CCC(C(=O)Nc2cc(Cl)ccc2C)CC1,-0.0803%
7,Cc1cc2c(s1)c1cnn(Cc3c(F)cccc3Cl)c(=O)c1n2C,-0.043%
8,O=S(=O)(c1ccc2c(c1)OCCO2)N1CCN(S(=O)(=O)c2cc(F)ccc2F)CC1,-0.372%
9,CCOc1cc(-c2nnc(SCC(=O)NC3CCCC3)nc2-c2ccc(OC)c(OCC)c2)ccc1OC,0.306%
10,Cc1ccc(NC(=O)c2oc3ccc(S(=O)(=O)N4CCCCC4)cc3c2C)cc1Cl,1.26%
11,N#C/C(=C\c1ccccc1F)c1nc2ccccc2c(=O)[nH]1,3.32%
12,Cn1c(=O)[nH]c(=O)c2c1[nH]c(=S)n2Cc1ccccc1,0.0169%
13,Cc1nn(C(C)C(=O)NCCc2ccccc2)c(=O)c2c1sc1ccccc12 (stereo unspecified),-0.291%
14,COc1ccc(-c2onc(C)c2C)cc1S(=O)(=O)NCC1CCN(Cc2cccc(F)c2)CC1,-0.0549%
15,COc1cccc(CNC(=O)Cc2csc3nc(-c4ccccc4)cn23)c1,-0.21%
16,COc1ccc(-n2c(SCC(=O)Nc3ccc(Cl)c(C)c3)nc3n[nH]c(C)c3c2=N)cc1,0.481%
17,COc1cccc(-c2nnc3n(CCc4ccccc4)c(=O)c4ccccc4n23)c1O,0.407%
18,Cc1ccccc1Cn1nc(C)c(NC(=O)c2cc(-c3ccc(F)cc3)on2)c1C,-0.526%
19,O=C(NCCCO)C(=O)Nc1c2c(nn1-c1ccc(F)cc1)CSC2,-1.01%
20,NC(=O)c1ccc(NC(=O)COC(=O)c2c3c(nc4ccccc24)/C(=C\c2ccc4c(c2)OCO4)CCC3)cc1,50.8% (active)
